Results taken from the supplement of paper PMC6555819.

What was measured:
Test in all cases: PBM binding z-score (relative to random genomic background probes); higher = stronger binding; sequences stand for … in GC…GCGATTGACAGCGTAGAATGAAGG
[1] = test system: FXR:RXRa (NR concentration 270 nM, RXRa partner concentration 90 nM)
How it was run: (§1)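 For binding z-scores, the reference was random background probes on custom Agilent 4×180K protein-binding microarrays. These arrays were incubated 1 h with ligand-free nuclear receptor dimers in PBS pH 7.4, 2% milk, 0.02% Triton X-100, 1 mM DTT, 0.2 mg/mL BSA and 0.4 mg/ml salmon testes DNA. Fluorescence was scanned after antibody detection of each partner (one per run) and regression-normalized.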

[2] = test system: LXRa:RXRa (NR concentration 270 nM, RXRa partner concentration 90 nM)
How it was run: as §1

[3] = test system: LXRa homodimer (NR concentration 270 nM)
How it was run: as §1

[4] = test system: LXRb:RXRa (NR concentration 270 nM, RXRa partner concentration 90 nM)
How it was run: as §1

[5] = test system: LXRb homodimer (NR concentration 270 nM)
How it was run: as §1

[6] = test system: PPARa:RXRa (NR concentration 270 nM, RXRa partner concentration 90 nM)
How it was run: as §1

[7] = test system: PPARg:RXRa (NR concentration 180 nM, RXRa partner concentration 90 nM)
How it was run: as §1

[8] = test system: PPARg:RXRa 270nM:90nM, anti-RXR (NR concentration 270 nM, RXRa partner concentration 90 nM)
How it was run: as §1

[9] = test system: PPARg:RXRa 30nM:10nM, anti-RXR (NR concentration 30 nM, RXRa partner concentration 10 nM)
How it was run: as §1

[10] = test system: PPARg:RXRa 90nM:30nM, anti-RXR (NR concentration 90 nM, RXRa partner concentration 30 nM)
How it was run: as §1

[11] = test system: PPARg:RXRa DBDmut IVT, anti-RXR (DBD mutation: RXRa K156A/R161A, NR concentration 270 nM, RXRa partner concentration 90 nM)
How it was run: as §1

[12] = test system: PPARg:RXRa IVT, anti-PPARg (NR concentration 270 nM, RXRa partner concentration 90 nM)
How it was run: as §1

[13] = test system: PPARg DBDmut:RXRa IVT, anti-PPARg (DBD mutation: PPARg1 K132A/R137A, NR concentration 270 nM, RXRa partner concentration 90 nM)
How it was run: as §1

[14] = test system: PPARg DBDmut IVT, anti-PPARg (DBD mutation: PPARg1 K132A/R137A, NR concentration 270 nM)
How it was run: as §1

[15] = test system: PPARg homodimer (NR concentration 180 nM)
How it was run: as §1

[16] = test system: PXR:RXRa (NR concentration 270 nM, RXRa partner concentration 90 nM)
How it was run: as §1

[17] = test system: PXR homodimer (NR concentration 270 nM)
How it was run: as §1

[18] = test system: RARa:RXR (NR concentration 270 nM, RXRa partner concentration 90 nM)
How it was run: as §1

[19] = test system: RARa homodimer (NR concentration 270 nM)
How it was run: as §1

[20] = test system: RARb:RXRa (NR concentration 270 nM, RXRa partner concentration 90 nM)
How it was run: as §1

Row | Sequence | PBM binding z-score [1] | PBM binding z-score [2] | PBM binding z-score [3] | PBM binding z-score [4] | PBM binding z-score [5] | PBM binding z-score [6] | PBM binding z-score [7] | PBM binding z-score [8] | PBM binding z-score [9] | PBM binding z-score [10] | PBM binding z-score [11] | PBM binding z-score [12] | PBM binding z-score [13] | PBM binding z-score [14] | PBM binding z-score [15] | PBM binding z-score [16] | PBM binding z-score [17] | PBM binding z-score [18] | PBM binding z-score [19] | PBM binding z-score [20]
1 | ATCGAAAGGTCGTAGGTGAGTATACCCACCCGAA | 5.3 | 4.31 | 0.335 | 3.11 | 0.812 | 5.14 | 4.11 | 4.56 | 1.68 | 3.46 | -0.212 | 2.34 | 1.08 | 0.645 | 1.97 | 3.12 | 0.577 | 4.04 | 0.489 | 3.76
2 | AATACAGGGTCATCGAAGGCCAGAGTACGCACAG | 6.84 | 6.3 | 1.75 | 4.59 | 1.53 | 5.67 | 6.5 | 6.11 | 2.56 | 4.66 | 2.6 | 4.19 | 1.28 | 0.988 | 2.16 | 5.22 | 0.967 | 4.45 | 0.641 | 4.32
3 | GTACCAAGGTGAATATGTCGTTGATGAGTAGGCG | 0.455 | 0.146 | -0.0291 | -0.0194 | -0.329 | 0.873 | 0.753 | 0.42 | 0.0719 | 0.185 | 1.28 | 1.95 | 0.633 | 0.3 | 1.32 | -0.126 | 0.282 | 0.44 | 0.46 | 1.22
4 | TAGCCTAGGTCATGGGCCAGGATACCACGCGAAC | 4.32 | 3.44 | 0.422 | 2.16 | -0.43 | 4.16 | 3.93 | 3.93 | 1.12 | 2.85 | 1.37 | 3.45 | 0.121 | 0.0645 | 0.888 | 1.54 | -0.528 | 2.52 | -0.123 | 3.8
5 | TAGCCTAGGTTATTGGGCCAGTATAGTACGCATC | -0.0933 | 0.0825 | -0.331 | 0.173 | -0.786 | 1.61 | 1.5 | 1.51 | -0.136 | 0.762 | 2.14 | 2.87 | -0.637 | 0.0704 | -0.257 | 0.000197 | -0.646 | 0.299 | -1.1 | 0.689
6 | TCCTGTAGATCAAGCAGGTTAAGAAAGCCTGAGT | 0.115 | 0.256 | -0.387 | 0.136 | -1.12 | 0.563 | -0.537 | 1.19 | 2.38 | 1.42 | 1.36 | -0.00456 | 0.0504 | -0.299 | -0.486 | 0.372 | 0.0191 | 0.301 | -0.136 | 0.0343
